Assay outcomes as filed in PubChem BioAssay.
GAA spleen mod: lysosomal alpha-glucosidase (human) modulation. P10253. human spleen homogenate, 4-MU-alpha-glucoside fluorescence. Potency, µM (doses to about 79.9 µM), usual class: inhibitors. 0.006% of 240,000 active. AID 2112
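Enzyme source: human spleen homogenate, 1 ug/well. Buffer 50 mM citric acid/K phosphate pH 5.0, 0.01% Tween-20. 4-MU-alpha-glucoside 1 mM; 37 C x 40 min; NaOH/glycine stop; fluorescence.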
N370S GC mod: N370S glucocerebrosidase modulation, Gaucher chaperone candidate | P04062 | N370S GC spleen homogenate, 4MU-glucoside fluorescence | Potency, µM (highest dose often 59.4 µM), actives largely listed as inhibitors | 0.092% of 330,000 active | AID 2101
GAA inhib: blocks human lysosomal alpha-glucosidase. P10253. purified human GAA, 4-MU-alpha-glucoside fluorescence. Potency, µM (series often up to 76.9 µM), actives largely listed as inhibitors. 0.005% of 200,000 active. AID 1466
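Activity normalized between no-enzyme (basal) and enzyme-only wells. Conditions: 4 nM human enzyme, 400 uM fluorogenic substrate, citrate/phosphate pH 5.0 with Tween-20, 20 min room temperature, compounds up to 77 uM.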
GLA inh pH 4.5: alpha-galactosidase A (human) inhibition, pH 4.5. 230,000 tested, under 10 active. activity change, negative = inhibition, % at 105 µM. purified enzyme, 4-MU-alpha-Gal fluorescence, pH 4.5
aGal spleen mod: alpha-galactosidase A (human) modulation. P06280. human spleen homogenate, 4MU-alpha-Gal fluorescence, 40 min. Potency, µM (titrated, usually from 80 µM), usual class: inhibitors. 0.008% of 240,000 active. AID 2107
Target sequence (P06280 32-429 limits assumed): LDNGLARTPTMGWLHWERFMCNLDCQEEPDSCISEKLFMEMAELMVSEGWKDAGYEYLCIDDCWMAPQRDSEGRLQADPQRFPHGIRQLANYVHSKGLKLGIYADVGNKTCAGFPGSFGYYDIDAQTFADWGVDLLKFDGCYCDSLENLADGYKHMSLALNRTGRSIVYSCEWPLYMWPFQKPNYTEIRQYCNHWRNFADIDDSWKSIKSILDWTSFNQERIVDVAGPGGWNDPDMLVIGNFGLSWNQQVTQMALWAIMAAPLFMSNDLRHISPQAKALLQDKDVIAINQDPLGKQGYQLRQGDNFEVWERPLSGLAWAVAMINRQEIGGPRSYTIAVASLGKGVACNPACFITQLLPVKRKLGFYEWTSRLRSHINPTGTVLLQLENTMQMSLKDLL
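Human spleen homogenate (1 ug) as enzyme source, 4-methylumbelliferyl-alpha-D-galactopyranoside 1 mM final, citrate/phosphate pH 5.0 with 0.01% Tween-20. Compounds 40 min at 37C, NaOH/glycine stop; fluorescence Ex 365/Em 440, Hill-fit AC50.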
GAA glycogen mod: inhibitors or activators of human alpha-glucosidase glycogen cleavage. recombinant GAA, glycogen substrate, Amplex Red glucose oxidase fluorescence. Potency, µM (series often up to 76.4 µM), most hits filed as inhibitors. 0.38% of 300,000 active. AID 2100;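 note: the screen sought inhibitors and activators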
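Recombinant human alpha-glucosidase (4 nM final) hydrolysed bovine liver glycogen (30 ug) for 40 min at 37 C in pH 5.0 citrate/phosphate with 0.01% Tween-20. Released glucose detected by glucose oxidase/Amplex Red, Ex 573/Em 610 nm. Compounds up to 77 uM; AC50 from Hill fits.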
Of the large screens only hits and unclear results are named; the others gave an inactive call. In the library only some 0.43% were active in any assay of this set; here they are far more common. Calls come from the whole dose curve; as a rule, active = well fitted curve in the direction sought with a large enough effect; inconclusive = small, poorly fitted or top-dose-only effect, or another doubt; inactive = no such curve, though single readings can be large; an effect the other way counts as inactive or inconclusive.

CCOc1ccc(N(CC(=O)NCc2ccccc2Cl)S(=O)(=O)c2c(C)[nH]c(=O)[nH]c2=O)cc1	N370S GC mod 3.98µM (no result: GAA spleen mod, GAA inhib, GLA inh pH 4.5, aGal spleen mod)
CCC1=C2CC[C@H]3C(=O)N(c4ccccc4)C(=O)[C@H]3[C@H]2[C@@]2(C)C(=O)N(CC(=O)OC)C(=O)N2C1=O	none (no result: GAA inhib, GAA glycogen mod)
Cc1cc(Nc2ccc(Cl)cc2)nc(NCc2ccccc2)n1	N370S GC mod 22µM
Cc1ccccc1NS(=O)(=O)c1ccc(C(=O)N2CCCC2)cc1	none (no result: GAA spleen mod, GAA inhib, GLA inh pH 4.5, aGal spleen mod, GAA glycogen mod)
Cc1ccc(-c2nc3ncccn3c2Nc2ccc3c(c2)OCCO3)o1	GAA glycogen mod 14µM
Cc1cc(=O)[nH]c(N/N=C/c2c[nH]c3ccccc23)n1	none
Cc1ccc(/C=N/Nc2nc3ccccc3[nH]2)s1	GAA glycogen mod 28µM
CC1(C)CN(c2ccccc2)N(C(=O)c2ccc(F)cc2)C1=O	none
CCOc1ccc(N(CC(=O)Nc2cccc(C)c2C)S(=O)(=O)c2c(C)[nH]c(=O)[nH]c2=O)cc1	N370S GC mod 11.2µM (no result: GAA inhib)
O=[N+]([O-])c1ccc(N/N=C/c2ccc[nH]2)cc1	GAA glycogen mod 7.9µM (no result: N370S GC mod)
COc1ccc(-c2cnnc(N/N=C/c3ccc(O)c(O)c3)n2)cc1	GAA glycogen mod 11µM
O=C(NNc1c2ccccc2nc2ccccc12)c1ccccc1O	none
CCCCCCCCCCCCCCOS(=O)(=O)O	none (no result: GAA inhib, GLA inh pH 4.5, GAA glycogen mod)
O=C(O)C1(C(=O)O)CCC1.[NH2-].[NH2-].[Pt+2]	none (no result: GAA inhib, GLA inh pH 4.5, GAA glycogen mod)
Fc1ccccc1NC(=S)NNc1ncc(C(F)(F)F)cc1Cl	GAA glycogen mod 28µM
C(=N\Nc1nc2ccccc2[nH]1)/c1cccc2cccnc12	GAA glycogen mod 35µM
CC/C=C\CC[C@H](OC(=O)c1ccc(Br)cc1)C1=CCCCC1=O	none (no result: GAA inhib, GLA inh pH 4.5, GAA glycogen mod)
Cc1cc(SCC(=O)c2ccc(O)c(O)c2)nc2ccccc12	GAA glycogen mod 4.43µM
Oc1ccc(/C=N/Nc2ccccc2)cc1	GAA glycogen mod inconclusive
Oc1ccc(Nc2nc3ccccc3nc2Nc2ccc(O)cc2)cc1	N370S GC mod 4.5µM, GAA glycogen mod 20µM
NC(=NCCCCCCN=C(N)/N=C(\N)Nc1ccc(Cl)cc1)/N=C(\N)Nc1ccc(Cl)cc1	N370S GC mod 6.3µM (no result: GAA inhib)
COc1ccc(N(C)S(=O)(=O)c2ccc3c(c2)n(C)c(=O)c(=O)n3C)cc1	none (no result: GAA spleen mod, N370S GC mod, GAA inhib, GLA inh pH 4.5, aGal spleen mod)
Cc1ccc(NC(=O)Cn2cc(C(=O)c3ccco3)c3ccccc32)cc1C	none (no result: GAA spleen mod, N370S GC mod, GAA inhib, GLA inh pH 4.5, aGal spleen mod)
CCOc1ccc(N(CC(=O)Nc2c(C)cccc2C)S(=O)(=O)c2c(C)[nH]c(=O)[nH]c2=O)cc1	N370S GC mod 4.47µM (no result: GAA inhib)
COc1cccc(Nc2ncc3nc(C)c(=O)n(C4CC4)c3n2)c1	none (no result: GAA inhib, GLA inh pH 4.5, GAA glycogen mod)
Cc1noc(C)c1-c1ccc2ncnc(NCc3ccc(-c4ccccc4)cc3)c2c1	none (no result: GAA inhib, GLA inh pH 4.5, GAA glycogen mod)
CC(=O)c1ccc(N2CCN(c3ccc(C(N)=O)cc3[N+](=O)[O-])CC2)cc1	none
CCOc1ccccc1/C=C/c1onc(C)c1S(=O)(=O)N1CCC(C(=O)N(CC)CC)CC1	none (no result: GAA spleen mod, GAA inhib, GLA inh pH 4.5, aGal spleen mod, GAA glycogen mod)
O=C(c1ccc2c(c1)N(Cc1ccccc1)C(=O)c1ccccc1S2(=O)=O)N1CCOCC1	none (no result: GAA spleen mod, N370S GC mod, GAA inhib, GLA inh pH 4.5, aGal spleen mod)
CCN(CCN(C)C)C(=O)C1CCN(S(=O)(=O)c2c(C)noc2/C=C/c2ccccc2F)CC1	N370S GC mod 7.08µM (no result: GAA spleen mod, GAA inhib, GLA inh pH 4.5, aGal spleen mod)
Cc1ccc(C(=O)Nc2nc3ccccc3n3nnnc23)cc1	none
CCNc1ccc(S(=O)(=O)N(C)C)cc1NCC(=O)Nc1ccccc1F	N370S GC mod 10µM, GAA inhib inconclusive, GAA glycogen mod inconclusive
CCNc1ccc(S(=O)(=O)N(C)C)cc1NCC(=O)Nc1ccc(F)c(Cl)c1	N370S GC mod 7.9µM
Cc1nnsc1C(=O)NNS(=O)(=O)c1cc(C(F)(F)F)cc(C(F)(F)F)c1	GAA glycogen mod inconclusive
Cc1ccc(-c2nc3ncccn3c2NC2CCCCC2)o1	GAA glycogen mod 28µM
CNNC(=S)Nc1cccc(C(F)(F)F)c1	none
